DNMT1 block: DNMT1 (human) enzyme inhibition | P26358 | AID 588458 | DNMT1 molecular beacon, Hinp1I cleavage, fluorescence | inhibition (reported as % activation of signal), % at 10 µM | 0.83% of 360,000 active; in the data active = inhibition above about 50%
UHRF1 MBD2 ctr: blocks human UHRF1 binding to methylated DNA. 0.75% of 370,000 active. UHRF1 binding to methylated oligo, TR-FRET. inhibition, % at 4.4 µM. Q96T88. AID 687016; in the data active = inhibition above about 21%;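 also: UHRF1 SRA domain binding a hemimethylated CpG hairpin DNA probe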
PG9 binder: binds the HIV-1 gp120 antibody PG9 | TR-FRET gp120-PG9 antibody binding | inhibition, % at 6.7 µM | 0.43% of 360,000 active | AID 624416; in the data active = inhibition above about 8.5%
rCAG binder: r(CAG) repeat RNA binding; TO-PRO-1 dye displacement fluorescence; inhibition, % at 3 µM; 1.3% of 370,000 active;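 active = inhibition above the plate cutoff, the mean of all test compounds on that plate plus 3 SD, cut at about 35% in these data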;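 also: higher means more dye released from RNA so lower well fluorescence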
MBD2 DNA inh: MBD2-methylated oligo binding inhibition; inhibition, % at 4.4 µM; AID 686964; 0.31% of 370,000 active; Q9UBB5; TR-FRET, MBD2 binding to methylated oligonucleotide; in the data active = inhibition above about 13%
Target sequence (Q9UBB5 whole entry, looked up): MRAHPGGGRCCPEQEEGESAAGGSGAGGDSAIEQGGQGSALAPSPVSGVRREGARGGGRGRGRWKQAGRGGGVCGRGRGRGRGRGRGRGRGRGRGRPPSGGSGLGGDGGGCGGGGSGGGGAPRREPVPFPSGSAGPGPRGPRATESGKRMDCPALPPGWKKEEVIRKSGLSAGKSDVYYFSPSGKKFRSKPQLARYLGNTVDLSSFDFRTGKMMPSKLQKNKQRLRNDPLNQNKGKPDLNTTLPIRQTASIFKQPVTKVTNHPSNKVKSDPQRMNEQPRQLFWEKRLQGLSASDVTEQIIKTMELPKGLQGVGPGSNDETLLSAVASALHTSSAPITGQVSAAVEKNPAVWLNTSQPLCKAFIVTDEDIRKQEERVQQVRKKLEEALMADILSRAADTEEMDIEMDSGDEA
LEDGF integ inh: blocks HIV-1 LEDGF/p75-dependent DNA integration; TR-FRET IN-LEDGF/p75 DNA integration, Eu/Cy5; inhibition, % at 3.7 µM; 0.64% of 370,000 active;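 active = inhibition above the screen-wide mean plus 3 SD, cut at about 13% in these data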;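 also: signal is the Cy5 over europium emission ratio at 671 and 618 nm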
rCAG binder conf: r(CAG) RNA repeat binding, confirmation; AID 652065; shares compounds with rCAG binder; TO-PRO-1 dye displacement fluorescence; inhibition, % at 3 µM; 70% of 4,300 active;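 active = inhibition above a per-plate cutoff, the mean inhibition of sample wells plus 3 SD, cut at about 35% in these data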;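 also: loss of TO-PRO-1 fluorescence as compound displaces dye from 1x1 AA loop RNA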
dCAG dye counter: DNA CAG dye complex inhibition counter-screen | shares compounds with rCAG binder | d(CAG) DNA oligo TO-PRO-1 dye displacement, fluorescence | inhibition, % at 3 µM | 94% of 4,300 active | AID 652068;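 active = inhibition above its plate's cutoff, the mean test-well inhibition plus 3 SD, cut at about 4.8% in these data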;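 also: hits displace the dye from DNA and so lower well fluorescence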
Large screens that a line does not name were inactive (follow-up assays come after a bar, where shown). An excerpt weighted towards active compounds, which were near 3.5% of everything screened.

Cc1ccc(-c2csc(NC(=O)c3ccno3)n2)cc1	rCAG binder 45.3 | rCAG binder conf 48.7 | dCAG dye counter 22.0
O=C(NCc1ccccc1)c1c[nH]c2ccc(S(=O)(=O)Nc3ccc4c(c3)OCCO4)cc2c1=O	rCAG binder 37 | rCAG binder conf inactive | dCAG dye counter 12
CCCOc1cccc(C2/C(=C(\O)c3ccc4c(c3)OCCO4)C(=O)C(=O)N2CCCn2ccnc2)c1 (stereo unspecified)	none
CC1(C(=O)NS(=O)(=O)c2ccccc2Cl)CCN1C(=O)c1ccccc1CCc1ccccc1 (stereo unspecified)	rCAG binder 57.1 | rCAG binder conf 63.0 | dCAG dye counter 18.9
O=C(NC1CC1)c1c[nH]c2ccc(S(=O)(=O)Nc3cccc(C(F)(F)F)c3)cc2c1=O	rCAG binder 36 | rCAG binder conf inactive | dCAG dye counter 6.0
CCCNC(=O)C1(C)CCN(C(=O)c2ccc3ccccc3c2)C1 (stereo unspecified)	none
COc1ccc(S(=O)(=O)N2CC(C(=O)O)Oc3ccc(Cl)cc32)cc1 (stereo unspecified)	none
Cc1ccc(NS(=O)(=O)c2ccc(Cl)c(C(=O)Nc3cccc(C(=O)O)c3)c2)cc1	none
NC(=O)NN=C(C1CC1)C1CC1	none
O=C(Cc1c[nH]c2ccccc12)Nc1ccc(Nc2cccnc2)c(-c2cc(F)cc(F)c2)c1	none (no result: DNMT1 block)
COc1cccc(C2NC(=S)N(Cc3ccc(Br)cc3)C(C)=C2C(C)=O)c1 (stereo unspecified)	none (no result: DNMT1 block)
COc1cc(/C=C2\SC(=O)N(c3cccc(Cl)c3)C2=O)cc([N+](=O)[O-])c1O	DNMT1 block 70.5, rCAG binder 36.9 | rCAG binder conf 85.3 | dCAG dye counter 44.5
CCOC(=O)c1sc2nc3c(SCCC(=O)O)cc(C(=O)c4cc(OC)ccc4O)cn3c(=O)c2c1C	DNMT1 block 104, rCAG binder 35 | rCAG binder conf 68 | dCAG dye counter 39
N=C1/C(=C\c2ccc(OC(=O)c3ccco3)cc2)C(=O)N=C2SC(N3CCCCC3)=NN12	rCAG binder 40 | rCAG binder conf inactive | dCAG dye counter 11
C/C(C=NNC(=O)CSc1nnc(-c2ccc(Cl)cc2)n1-c1ccc(C)cc1)=C\c1ccccc1	none (no result: DNMT1 block, PG9 binder)
Cc1ccc(C(=O)OCC(=O)c2ccc(S(=O)(=O)N3CCCCC3)cc2)o1	none
CCN(CC)S(=O)(=O)c1nnc(NC(=O)c2ccco2)s1	none
Cc1ccc(-n2c(O)c(/C=N/Nc3ccc(S(=O)(=O)N4CCOCC4)cc3[N+](=O)[O-])c3ccccc3c2=O)c(C)c1	rCAG binder 66.5 | rCAG binder conf 88.0 | dCAG dye counter 71.0
C/C(=N\NC(=O)c1ccccc1)c1cc2cc([N+](=O)[O-])ccc2oc1=O	rCAG binder 49.6 | rCAG binder conf 43.7 | dCAG dye counter 15.3
O=C(O)CN1C(=O)/C(=C2\SC(=S)N(C(Cc3ccccc3)C(=O)O)C2=O)c2ccccc21 (stereo unspecified)	rCAG binder 69.2 | rCAG binder conf 46.8 | dCAG dye counter 12.1
Cc1cc(F)ccc1S(=O)(=O)N(CC(=O)N1CCOCC1)CC(=O)N1CCOCC1	none
COc1ccc(C=NNC(=O)c2ccccc2NS(=O)(=O)c2cccs2)cc1O	rCAG binder 36 | rCAG binder conf 37 | dCAG dye counter 10
O=C(OCCCOC(=O)c1ccc([N+](=O)[O-])o1)c1ccc([N+](=O)[O-])o1	none
Cc1cc(OCc2nn[nH]n2)c2c(C)c(Cc3ccccc3)c(=O)oc2c1	rCAG binder 49.7 | rCAG binder conf 50.3 | dCAG dye counter 12.7
CCOc1ccc(-n2c(SCC(=O)Nc3ccc(S(=O)(=O)Nc4cc(C)nc(C)n4)cc3)nnc2-c2ccco2)cc1	rCAG binder 40 (no result: DNMT1 block, PG9 binder) | rCAG binder conf 40 | dCAG dye counter 14
CC(=O)Nc1nnc(SCc2ccc(F)cc2)s1	none
CC(NC(=O)CN1c2cccc3cccc(c23)S1(=O)=O)c1ccccc1 (stereo unspecified)	none
Cc1c(Cc2ccccc2)c(=O)oc2cc(OCC(=O)NC(Cc3ccc(Cl)cc3)C(=O)O)ccc12 (stereo unspecified)	rCAG binder 52 | rCAG binder conf 66 | dCAG dye counter 25
Cc1cc(C(=O)C(C)OC(=O)c2ccc(NC(=O)CC#N)cc2)c(C)n1-c1ccccc1 (stereo unspecified)	none
COc1ccc(N(Cc2ccccc2)S(=O)(=O)c2cc(C(=O)O)ccc2Cl)cc1	rCAG binder 53 | rCAG binder conf 42 | dCAG dye counter 8.9
NC1=CC(=O)C(=O)c2ccccc21	none
